High-throughput results deposited in PubChem BioAssay by several laboratories.
Sampled rows, rich in hits. Any-hit rate of the full collection: about 4.2%.
esBAF inh = Bmi1 luciferase reporter increase in mESCs, primary screen, esBAF inhibitor project, mouse ES cells, Bmi1 luciferase knock-in, single point. 24 h; 100% = twice the neutral-well signal. reporter increase, % at 12.5 µM. 2% of 350,000 active; in the data active = activation above about 40%; inconclusive = no clear call, values can overlap the other calls;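 note: a rise in the Bmi1 reporter signal indicates esBAF inhibition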
Wnt bcat act = Wnt/beta-catenin pathway activators, primary screen, cell-based, plate reader, single point; Wnt/beta-catenin reporter cell assay, activator; activation, % at 9.35 µM; 1.2% of 300,000 active; AID 743398, 2014; in the data active = activation above about 30%, passing the limit was not always enough; inconclusive = no clear call, values can overlap the other calls
hcDAF12 agonist = H. contortus DAF-12 nuclear receptor activators, primary screen, cell-based, luminescence, HEK293, lit1-tk-luc reporter; HEK293 hcDAF-12 lit1-tk-luc reporter; 0% DMSO, 100% Δ7-dafachronic acid; activation, % at 6.8 µM; 1.4% of 370,000 active; AID 652067, 2013;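 active = activation above the mean of all tested compounds plus 3 SD, cut at about 5.5% in these data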
DAX1 StAR inh = DAX1 (NR0B1) inhibitors on StAR promoter, primary screen, cell-based, luminescence, SF-1 (NR5A1), full-length DAX-1; inhibition, % at 6.8 µM; AID 652010, 2013; 1.1% of 370,000 active; HEK293T StAR-luciferase reporter, SF-1/DAX-1 repression relief;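 active = inhibition above the mean over all tested compounds plus 3 SD, cut at about 3.6% in these data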;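 note: higher inhibition means more luminescence from relief of DAX-1 repression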
ssDAF-12 act = S. stercoralis DAF-12 nuclear receptor activators, primary screen, cell-based, luminescence, HEK293, GRIP1 co-expression, lit1-tk-luc; Nuclear hormone receptor DAF-12 (Strongyloides stercoralis); HEK293 ssDAF-12/GRIP1 lit1-tk-luc reporter; % of 3 µM dafachronic acid response; activation, % at 6.8 µM; 1% of 370,000 active; AID 652126, 2013;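 active = activation above the mean over all tested compounds plus 3 SD, cut at about 0.9% in these data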
hgDAF12 agonist = H. glycines DAF-12 receptor agonists, primary screen, cell-based, luminescence, HEK293, GAL4 fusion, UAS-luciferase; HEK293 GAL4-hgDAF12 UAS-luciferase reporter, agonist luminescence; normalized to butyrate control; activation, % at 6.8 µM; 1.8% of 370,000 active; AID 687014, 2013;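 active = activation above a cutoff set at the mean of all screened compounds plus 3 SD, cut at about 10% in these data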
LXRb hcDAF ctr = LXR agonists, Gal4 luciferase reporter, confirmation, counter-screen for hcDAF-12 agonist project, cell-based, luminescence, HEK293, H. contortus campaign; AID 743027, 2013; activation, % at 6.8 µM; shares compounds with hcDAF12 agonist; HEK293 Gal4-LXR tk-luc reporter, 24 h; normalized: DMSO 0%, positive control 100%; 3,400 tested, under 10 active;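 active = mean percent activation of the reporter above a cutoff set as the average over tested compounds plus their standard deviation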
Target sequence (P55055 whole entry, looked up, the tested form may be a part): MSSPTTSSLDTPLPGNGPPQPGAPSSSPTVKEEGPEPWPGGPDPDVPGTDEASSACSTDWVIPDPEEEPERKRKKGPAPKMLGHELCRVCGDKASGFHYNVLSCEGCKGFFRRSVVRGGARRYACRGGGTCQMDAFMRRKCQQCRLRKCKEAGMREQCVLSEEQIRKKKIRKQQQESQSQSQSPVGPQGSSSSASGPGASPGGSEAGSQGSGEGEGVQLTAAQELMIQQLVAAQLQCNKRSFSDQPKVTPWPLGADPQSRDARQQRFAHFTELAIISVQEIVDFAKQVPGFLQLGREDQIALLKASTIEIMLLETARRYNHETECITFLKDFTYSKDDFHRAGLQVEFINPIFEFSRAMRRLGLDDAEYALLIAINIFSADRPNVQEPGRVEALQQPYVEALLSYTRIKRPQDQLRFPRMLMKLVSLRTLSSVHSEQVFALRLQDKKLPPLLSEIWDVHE
hcDAF12 conf = H. contortus DAF-12 receptor agonists, confirmation, cell-based, luminescence, HEK293, lit1-tk-luc, triplicate; shares compounds with hcDAF12 agonist; HEK293 hcDAF-12 lit1-tk-luc reporter; % of Δ7-dafachronic acid response; activation, % at 6.8 µM; 61% of 3,400 active;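 active = mean activation across triplicate tests above the threshold derived from the earlier primary screen, cut at about 5.5% in these data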
hgDAF12 conf = H. glycines DAF-12 receptor agonists, confirmation, cell-based, luminescence, HEK293, GAL4-LBD fusion; shares compounds with hgDAF12 agonist; HEK293 GAL4-hgDAF12 luciferase reporter, agonist mode; percent of butyrate response; activation, % at 6.8 µM; 80% of 3,300 active;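 active = mean activation over triplicate wells above the hit cutoff derived from the earlier primary screen, cut at about 11% in these data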
LXR ag 2 = LXR agonists, Gal4 luciferase reporter, confirmation, counter-screen for hgDAF-12 agonist project, cell-based, luminescence, HEK293, H. glycines campaign; 3,300 tested, under 10 active; shares compounds with hgDAF12 agonist; activation, % at 6.8 µM; 24 h;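 active = mean activation of the triplicate above a set limit carried over from the primary screen, none filed active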
Each line names hits and unclear results; the compound was inactive in the other large screens (follow-up assays come after a bar, where shown).

COc1ccccc1C#Cc1ccc([C@@H]2[C@@H](C#N)N(C(=O)C3CC3)[C@H]2CO)cc1	none (no result: Wnt bcat act, hcDAF12 agonist, DAX1 StAR inh, ssDAF-12 act, hgDAF12 agonist)
CC(=O)Nc1cc2nn(-c3ccccc3)nc2cc1C	hcDAF12 agonist 7.0, ssDAF-12 act 1.4, hgDAF12 agonist 18 | LXRb hcDAF ctr inactive | hcDAF12 conf inactive | hgDAF12 conf 19 | LXR ag 2 inactive
S=C(Nc1ccc(Cl)cc1)NC1CCCCC1	none
Cc1cc2ncc(-c3ccccc3)nc2cc1C	Wnt bcat act 44.8, hcDAF12 agonist 14.0, ssDAF-12 act 1.7, hgDAF12 agonist 18.5 | LXRb hcDAF ctr inactive | hcDAF12 conf 11.4 | hgDAF12 conf 23.0 | LXR ag 2 inactive
Cc1cccc(/C=C(\C(=O)C(=O)O)c2ccc3ccccc3n2)c1	esBAF inh 50, hcDAF12 agonist 11, ssDAF-12 act 1.8, hgDAF12 agonist 21 | LXRb hcDAF ctr inactive | hcDAF12 conf 8.1 | hgDAF12 conf 14 | LXR ag 2 inactive
CCc1ccc(NC(=O)COc2ccc(F)cc2C(=O)c2cnn(-c3ccccc3)c2)cc1	hcDAF12 agonist 11.6, hgDAF12 agonist 17.8 (no result: esBAF inh) | LXRb hcDAF ctr inactive | hcDAF12 conf 7.8 | hgDAF12 conf inactive | LXR ag 2 inactive
CN1c2ccc(-c3ccccc3)cc2[C@H]2[C@H](CCN2C(=O)c2ccncc2)[C@@H]1CO	none (no result: Wnt bcat act, hcDAF12 agonist, DAX1 StAR inh, ssDAF-12 act, hgDAF12 agonist)
C[C@@H]1CCCCO[C@H](CN(C)Cc2ccc3c(c2)OCO3)[C@H](C)CN([C@@H](C)CO)C(=O)c2cc(NC(=O)Nc3cccc4ccccc34)ccc2O1	none (no result: Wnt bcat act, hcDAF12 agonist, DAX1 StAR inh, ssDAF-12 act, hgDAF12 agonist)
Cc1ccc2nc(SCn3nnc4ccccc4c3=O)[nH]c2c1	hcDAF12 agonist 9.8, DAX1 StAR inh 4.1, ssDAF-12 act 1.8, hgDAF12 agonist 24 (no result: esBAF inh) | LXRb hcDAF ctr inactive | hcDAF12 conf 10 | hgDAF12 conf 16 | LXR ag 2 inactive
O=C(C[C@H]1C=C[C@@H](NC(=O)C2CC2)[C@@H](CO)O1)NCc1ccccc1Cl	none (no result: Wnt bcat act, hcDAF12 agonist, DAX1 StAR inh, ssDAF-12 act, hgDAF12 agonist)
Cc1ccc(-c2cnc3ccccc3n2)cc1C	Wnt bcat act 40.2, hcDAF12 agonist 14.3, ssDAF-12 act 1.5, hgDAF12 agonist 14.4 | LXRb hcDAF ctr inactive | hcDAF12 conf 15.7 | hgDAF12 conf 19.8 | LXR ag 2 inactive
COc1cc(C(O)c2nc(/C=C/c3ccccc3)cs2)ccc1F (stereo unspecified)	none
C[C@@H]1CCCCO[C@@H](CN(C)S(C)(=O)=O)[C@H](C)CN([C@@H](C)CO)C(=O)c2cc(NS(=O)(=O)c3cn(C)cn3)ccc2O1	none (no result: Wnt bcat act, hcDAF12 agonist, DAX1 StAR inh, ssDAF-12 act, hgDAF12 agonist)
CNC(=O)/C(C#N)=C/c1ccc(-c2ccccc2[N+](=O)[O-])o1	none (no result: esBAF inh)
Cc1cccc(/C(N)=N/OC(=O)c2ccco2)c1	hcDAF12 agonist 6.6, DAX1 StAR inh 3.7, ssDAF-12 act 1.4, hgDAF12 agonist 18.1 (no result: Wnt bcat act) | LXRb hcDAF ctr inactive | hcDAF12 conf inactive | hgDAF12 conf 19.5 | LXR ag 2 inactive
Cc1ccc(/C(N)=N/OC(=O)c2ccco2)cc1	Wnt bcat act inconclusive, hcDAF12 agonist 7.8, DAX1 StAR inh 4.2, ssDAF-12 act 1.2, hgDAF12 agonist 13.6 | LXRb hcDAF ctr inactive | hcDAF12 conf inactive | hgDAF12 conf 18.9 | LXR ag 2 inactive
CC(Sc1nc2ccccc2[nH]1)C(=O)O (stereo unspecified)	none
CCOc1ccc2cc(C#N)c(SCC(=O)N3CCC(C)CC3)nc2c1	none
Cc1ccc(NC(=S)NC2CCCC2)cc1C	none (no result: esBAF inh)
COC(=O)c1nn(-c2ccc(-c3ccccc3)cc2)cc1O	hcDAF12 agonist 8.3, hgDAF12 agonist 14.1 (no result: Wnt bcat act) | LXRb hcDAF ctr inactive | hcDAF12 conf 8.2 | hgDAF12 conf 18.0 | LXR ag 2 inactive
O=C(CSc1cn(Cc2ccccc2)c2ccccc12)Nc1nccs1	esBAF inh 73.4, Wnt bcat act 52.6, hcDAF12 agonist 9.7, DAX1 StAR inh 8.9, ssDAF-12 act 1.1, hgDAF12 agonist 23.7 | LXRb hcDAF ctr inactive | hcDAF12 conf 8.9 | hgDAF12 conf 17.7 | LXR ag 2 inactive
C/C(N)=C(/C#N)C(=O)CSc1nc2ccc(C)cc2[nH]1	hcDAF12 agonist 11, DAX1 StAR inh 4.3, ssDAF-12 act 1.4, hgDAF12 agonist 17 | LXRb hcDAF ctr inactive | hcDAF12 conf 7.1 | hgDAF12 conf 16 | LXR ag 2 inactive
c1ccc(SCc2nc3ccccc3s2)nc1	hcDAF12 agonist 15, ssDAF-12 act 4.5, hgDAF12 agonist 14 | LXRb hcDAF ctr inactive | hcDAF12 conf 7.8 | hgDAF12 conf 16 | LXR ag 2 inactive
CCC(=O)N(C)C[C@H]1Oc2ncc(C#CCc3ccccc3)cc2C(=O)N([C@H](C)CO)C[C@@H]1C	none (no result: Wnt bcat act, hcDAF12 agonist, DAX1 StAR inh, ssDAF-12 act, hgDAF12 agonist)
c1ccc(N2CCN(c3cnc4ccccc4n3)CC2)cc1	hcDAF12 agonist 7.0, hgDAF12 agonist 15 (no result: Wnt bcat act) | LXRb hcDAF ctr inactive | hcDAF12 conf inactive | hgDAF12 conf 20 | LXR ag 2 inactive
O=C(c1cccnc1)N1CCCCN2[C@H](C1)[C@H](c1ccc(C#Cc3ccccn3)cc1)[C@@H]2CO	none (no result: Wnt bcat act, hcDAF12 agonist, DAX1 StAR inh, ssDAF-12 act, hgDAF12 agonist)
C[C@H](CO)N1C[C@H](C)[C@@H](CN(C)Cc2ccc(Oc3ccccc3)cc2)Oc2c(NC(=O)Nc3ccc(F)cc3)cccc2C1=O	none (no result: Wnt bcat act, hcDAF12 agonist, DAX1 StAR inh, ssDAF-12 act, hgDAF12 agonist)
c1ccc(OCc2nc3ccccc3s2)cc1	hcDAF12 agonist 8.6, ssDAF-12 act 1.6, hgDAF12 agonist 14 (no result: Wnt bcat act) | LXRb hcDAF ctr inactive | hcDAF12 conf 5.9 | hgDAF12 conf 18 | LXR ag 2 inactive
